# Results reported in ChEMBL document CHEMBL4513216, “Probing the Open Global Health Chemical Diversity Library for Multistage-Active Starting Points for Next-Generation Antimalarials” (ACS Infect Dis, 2020).
# The whole screen tested about 65,000 compounds, of which about 2,100 (3.2%) showed an effect of 50% or more. The median lay at about -52%. Shown is part of a subset that was picked to be rich in strong results.
# Tested on: Plasmodium falciparum
# Assay: Screen against P. falciparum Asexual Blood Stage (ABS), at 5uM
# Format: functional, Dd2
# Settings: tested at 5 uM
row,SMILES,INHIBITION [%]
1,COCC(NC(=O)c1cn(-c2cccc(Cl)c2F)nn1)C1CC1 (stereo unspecified),-24.2
2,COc1cc(Cl)c(CN2CCC(C(N)=O)C2)cc1Cl (stereo unspecified),7.24
3,COc1cc(N2CCC3(CCN(Cc4csc(C)n4)C3=O)C2)ncn1 (stereo unspecified),-8.45
4,COCCOc1ccc(CNc2nc3ccccc3nc2N)cn1,-49.5
5,O=C1COC2(CCN(CC3CC3)CC2)CN1c1ccsc1,-43
6,c1ccc(OCCNCc2cccs2)nc1,-79.1
7,Cn1cnnc1CNC(=O)C1CCCN(Cc2cccc(F)c2)C1 (stereo unspecified),-141
8,COc1ccc(CCNC(=O)C(C)Nc2ccc(C)c(C)c2)cc1 (stereo unspecified),-52
9,O=S(=O)(c1cccs1)N1CC[C@H]2[C@H]1CCN2CC1CC1,57.7
10,Cc1noc(C)c1CN1CCC2(COCc3cnc(N(C)C)nc32)C1 (stereo unspecified),26.7
11,Cc1nc(C(=O)N(C)[C@@H]2CCC[C@@H](Oc3ccccc3)[C@@H]2O)co1,-3.45
12,CN(Cc1cccnc1)[C@@H]1CN(Cc2cnn(C)c2)[C@@H]2CCCO[C@H]12,-11.9
13,NC(=O)C1(Cc2ccc(-c3ccccc3)cc2)CCCNC1 (stereo unspecified),61.1
14,Cc1nc(CN2CCc3nc(NC(C)C)nc(C)c3C2)cs1,-19.1
15,Cc1nn(C)c(C)c1CN(C)CC1(O)CCCN(C)C1 (stereo unspecified),-56.8
16,CCC(CC)C(=O)NCCC(=O)N1CCN(c2ccccn2)CC1,-123
17,CCOCC(=O)N1CCC(C2CCN(Cc3ccc(Cl)cc3)C2)CC1 (stereo unspecified),0.245
18,CSCC[C@H](N)c1nnc(SCC(=O)Nc2ccc(Br)cc2)o1,-102
19,Cc1cccc(CN2CCCC3(CCN(CC4CCCO4)CC3)C2)n1 (stereo unspecified),45.2
20,Cn1ccnc1C(=O)N1CCC2(CCCN2CC2CC2)CC1,-104
21,Cc1ccc2nc(C)cc(NCCNS(=O)(=O)c3cccnc3)c2c1,62.9
22,Cc1ccc(CN(Cc2c[nH]cn2)C2CC(C)(C)NC(C)(C)C2)o1,-50.8

row,SMILES,INHIBITION [%]
1,Cc1ncsc1C(=O)N1CCC(O)(Cn2c(C)cc3ccncc32)CC1,-64.6
2,CSCC(=O)NC1CCN(C(C)c2ccccc2)CC1 (stereo unspecified),-27.6
3,Cc1noc(C(C)C)c1C(=O)NCCCN1CCCC1,-39.2
4,Cc1nc(C)c(C(=O)N2Cc3ccccc3OCC2CN(C)C)o1 (stereo unspecified),-21.9
5,CCC1=NN2C(=N)C(=Cc3cccn3-c3cccc(Cl)c3)C(=O)N=C2S1,-39.1
6,CN1C(=O)c2cccc(NC(=O)c3cccc(S(C)(=O)=O)c3)c2C1=O,-15.8
7,COc1cc(NC(=O)NCc2nccn2C)ccc1Br,-84.1
8,CCN1CCN2CCCN(S(=O)(=O)c3cccc(F)c3)C2C1=O (stereo unspecified),24.6
9,COc1ccc(Oc2ccc(C(F)(F)F)cn2)cc1CN1CCCC1,51.7
10,O=C(c1ccncc1)N1CC2(CCNCC2)c2cc(Cl)ccc21,60
11,Cc1ccc(S(=O)(=O)c2ncccc2CN2CCN(CCO)CC2)cc1,-44.3
12,O=C(c1ccoc1)N1CCOC2(COCCN(CC3CC3)C2)C1 (stereo unspecified),-17.6
13,O=C(c1ccccn1)N1CCC2(COc3ncccc3S(=O)(=O)N2)C1 (stereo unspecified),-69.3
14,O=C(CCn1cccn1)NCC(c1cccs1)N1CCOCC1 (stereo unspecified),-64.1
15,CCN(CCO)Cc1ccc(Br)c2cccnc12,54.2
16,Clc1ccc(C2(NCc3noc(C4CC4)n3)CCCC2)cc1,68.5
17,COCCN(C)C[C@@H]1CCC[C@@H]2CN(c3ncccn3)C[C@@H]21,33.9
18,Cc1n[nH]c(C2CN(C(=O)c3ccco3)CCO2)n1 (stereo unspecified),-132
19,CN1CCOC(CNCCOc2ccc(C#N)cc2)C1 (stereo unspecified),-41.7
20,CCOCCCC(=O)NCC(c1ccccc1)N1CCc2sccc2C1 (stereo unspecified),-59.8
21,Cc1nn(C)c(N2CCOCC2)c1CNCc1nccs1,-58.2
22,COc1ccc(C[C@H]2CN(c3nnc(C)s3)CC[C@@H]2OC)cc1,-16

row,SMILES,INHIBITION [%]
1,CC(C)Nc1nc(N2CCCC2)nc2c1CN(S(C)(=O)=O)CC2,50.6
2,Cn1cc(N2CCC3(CCCN(Cc4ccc(F)cc4)C3)C2=O)cn1 (stereo unspecified),-69.1
3,O=C(CNCCn1cccn1)NCC1(c2ccccc2)CCC1,-77
4,CCOCC(=O)N1Cc2nnn(C)c2C(COCc2ccccn2)C1 (stereo unspecified),-123
5,Cc1ccccc1-c1noc(CN2CCC(N3CCNC3=O)CC2)n1,-80.6
6,CCn1ccnc1CN1CCCN(C(=O)c2ccnc(C)n2)CC1,-61.7
7,CCc1cnc(N2CCc3cc(C(=O)NC)c(N(C)C)nc3CC2)nc1,-12.1
8,O=C(c1ccc(-n2cccn2)c(F)c1)N1CCCN2CCCC2C1 (stereo unspecified),-23.2
9,Cc1cnn(CCNCc2csc(-c3ccco3)n2)c1,54.9
10,CCCn1ccnc1CN1CCCC(O)(CN(C)C)CC1 (stereo unspecified),-44.8
11,CC(=O)N1CCCC1c1nnn2cc(-c3ccncc3)ccc12 (stereo unspecified),-69.2
12,Cc1nc(C)c(C)c(N2CCC(NCCOc3ccccc3)CC2)n1,63.1
13,O=C(NCCn1ccnc1)N1CCCC1c1ccsc1 (stereo unspecified),-159
14,CCNC(c1cccnc1)c1ccc(F)c(C)c1 (stereo unspecified),25.4
15,CCC1=NN2C(=N)C(=Cc3cccn3-c3ccc(Br)cc3)C(=O)N=C2S1,-87.5
16,COc1cc(CNC(C)c2cccc(Cl)c2)cc(OC)c1OC (stereo unspecified),63.5
17,O=C(NCc1ccccn1)[C@@H]1COC[C@H]2CN(c3ncccn3)C[C@H]21,-20.1
18,Cc1ccc2nc(C3CCCN3Cc3scnc3C)[nH]c2c1 (stereo unspecified),-84.1
19,COCC(=O)Nc1ccnn1-c1ccc(Cl)cc1,68.3
20,Cc1cc(C)nc(NCCC(=O)Nc2ccc(Cn3cncn3)cc2)n1,-92
21,CN(C)Cc1csc(-c2nccn2Cc2ccsc2)c1,17.1
22,Cc1ccc(CC(=O)NCC(O)c2cccc(C(F)(F)F)c2)cn1 (stereo unspecified),-58.1

row,SMILES,INHIBITION [%]
1,COc1ccccc1C1(CNCc2ccc([S+](C)[O-])cc2)CC1 (stereo unspecified),69.5
2,CN(C)CCN(C)S(=O)(=O)Cc1ccc(Br)cc1,63.7
3,O=c1n(CCNc2cccc3ccccc23)nc2ccccn12,-149
4,Cc1cc(-c2cnc(N3CCC(C(N)=O)CC3)nc2C(C)C)on1,-7.12
5,CCN(CC)c1ccc(NS(=O)(=O)c2cnn(C)c2)cn1,-98.6
6,Brc1cc2c(cc1CN1CCC(N3CCCCC3)CC1)OCCO2,61.5
7,CC(C)c1ccc(C(CN)N2CCc3sccc3C2)cc1 (stereo unspecified),69.8
8,CCOc1ccnc(N2CCCN(c3nc(C4CC4)ns3)CC2)n1,52.1
9,Cc1nc2ccccc2nc1CN1CCCC(Cn2cncn2)C1 (stereo unspecified),-96.3
10,Cc1ccc(CN2CCc3ncnc(OC(C)C)c3CC2)s1,0.437
11,Fc1ccc(CNCC2OCCc3cn(CC4CC4)nc32)cc1 (stereo unspecified),68.9
12,CC(C)N(C)[C@@H]1CCN(Cc2ccoc2)[C@H]1Cc1ccccc1,13.7
13,COCC(=O)NCc1cc(=O)n2c(n1)CN(C)CCC2,-101
14,c1cc(N2CCSCC2)ccc1CNc1cncc2nnnn12,-119
15,CCN1C(=O)CCCC12CCCN(C(=O)c1ccncc1F)C2 (stereo unspecified),-46.7
16,CC1(C(=O)NCc2cccc(C(F)(F)F)c2)CCOCC1,-26.5
17,O=C(COCCOc1ccccc1)Nc1ccnn1CC1CCOC1 (stereo unspecified),-132
18,O=C(NC1CC1)[C@@H]1CCO[C@@H]2CCN(CC3CCC3)C[C@@H]21,-89.4
19,CCN(CC)S(=O)(=O)N(Cc1ccccn1)Cc1ccccc1C,-6.79
20,CC(O)CN1CCC(CNCc2ccccc2F)CC1 (stereo unspecified),-0.868
21,CC1=Nc2c(c(=O)[nH]n2C(C)C)C(c2ccc3nccnc3c2)S1 (stereo unspecified),-82.6
22,CN(C)CCCNC(=O)c1cnc(Cc2ccc(F)cc2)s1,27.4

row,SMILES,INHIBITION [%]
1,O=C(COc1ccc2c(c1)CCC2)NS(=O)(=O)c1cccnc1,51.8
2,O=C(c1csc(-c2ccc(C(F)(F)F)cc2)n1)N1CCCNCC1,-4.67
3,Cc1cnn(CC2CCCN2Cc2nnc(C3CC3)n2C)c1 (stereo unspecified),-100
4,CCc1cc(N2CCS(=O)(=O)CC2)n2nc(C)c(C)c2n1,-16.5
5,CCn1nc(C)c(CN(Cc2ccccn2)Cc2ccccc2Cl)c1C,-33.9
6,COc1cccc(CC(=O)N2CCC3(CC2)OCCCC3O)c1OC (stereo unspecified),-112
7,CC(C)CN1CCCC1c1ccc(C(=O)Nc2cn(C)nn2)s1 (stereo unspecified),52.9
8,Cc1cc(=O)n2nc(Oc3cccc(C(N)=O)c3)sc2n1,-166
9,Cc1cc(C(=O)NCc2ccnc(N3CCN(C)CC3)c2)c(C)s1,32.2
10,CCn1cnnc1CNC(=O)c1cc(Cl)ccc1F,-20.1
11,CN(C)C(C(=O)NCC1(N(C)C)CCOCC1)c1ccccc1F (stereo unspecified),-6.85
12,c1ccc(CN2CC[C@@H]3O[C@@H](COCCN4CCCC4)CC[C@@H]32)nc1,-36
13,FC1(F)CCN(c2ccccc2)CC12CCN(c1ncccn1)C2 (stereo unspecified),-145
14,Cn1ccnc1CN1CCC(Cn2cc(-c3ccccc3)nn2)CC1,24.5
15,CN(C)C(=O)N1CC2(CCNCC2)c2cc(Cl)ccc21,25.5
16,O=C(CSCC1CC1)N1CCCN(c2ccc(F)cc2)CC1,-42.8
17,CCNC(=O)CCN1CCCC1c1cccc2c1OCCO2 (stereo unspecified),52.7
18,N#Cc1ccc(CN2CC3(CCCCN3c3cccnc3)CC2=O)cc1 (stereo unspecified),7.75
